Experimental data from PubChem BioAssay (NCATS).
Activity calls are given as the source filed them. Entries that show only a call come without a potency. Calls come from the whole dose curve; as a rule, active = well fitted inhibition curve with a large enough effect; inconclusive = small, poorly fitted or top-dose-only effect; inactive = flat fitted curve, though single readings scatter.

target: Flap endonuclease 1 (Homo sapiens) (UniProt P39748); assay: qHTS Validation Assay for the Inhibitors of Human Flap endonuclease 1 (FEN1) (AID 488816); settings: FEN1 nuclease activity, fluorogenic DNA substrate; series mostly up to 57.1 µM
Sequence (P39748 whole entry, looked up, the tested form may be a part): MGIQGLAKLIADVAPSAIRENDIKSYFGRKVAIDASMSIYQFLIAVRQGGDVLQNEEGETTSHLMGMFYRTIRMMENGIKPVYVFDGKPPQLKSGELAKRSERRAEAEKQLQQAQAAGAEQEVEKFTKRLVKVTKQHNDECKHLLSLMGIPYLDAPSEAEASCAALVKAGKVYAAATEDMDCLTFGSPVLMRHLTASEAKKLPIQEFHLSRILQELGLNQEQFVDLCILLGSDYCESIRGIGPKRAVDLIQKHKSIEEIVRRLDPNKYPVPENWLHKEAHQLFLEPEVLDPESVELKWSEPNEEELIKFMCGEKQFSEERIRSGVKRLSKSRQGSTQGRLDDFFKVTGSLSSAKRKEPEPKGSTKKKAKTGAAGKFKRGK
Excerpt: The major human flap endonuclease FEN1 is an efficient structure-specific enzyme that recognizes and cleaves a 5'-unannealed DNA flap. It belongs to the RAD2 family nucleases, which are involved in DNA metabolism and are highly conserved in prokaryotes and eukaryotes. FEN1 is a key enzyme in DNA replication, repair and maintenance of genomic stability. 5'-flap removal by FEN1 is critical for Okazaki fragment processing during lagging strand DNA synthesis, long-patch base excision repair (LP BER), and regulating or facilitating recombination events. […] Deletion of the yeast FEN1 gene, i.e. rad27, results in an increased frequency of short DNA (3-32 bp) repeats, micro- and mini-satellite formation, trinucleotide repeat expansion, spontaneous recombination events, and a severe growth defect in association with cell cycle arrest in late S/G2 phase. […] Cells from fen1-/- blastocysts show increased apoptotic cell death after ionizing radiation treatment, and chicken cells lacking the fen1 gene are hypersensitive to DNA alkylating agents, e.g. methylmethane sulfonate (MMS) and N-methyl-N'-nitro-N-nitrosoguanidine (MNNG), as well as hydrogen peroxide.
FEN1 is found to be increased in many human cancers, including lung, brain cancer, gastric cancer, prostate cancer, pancreatic cancer and breast cancer. […] In particular, elevation of FEN1 in hormone refractory human prostate cancer cells correlates with resistant to various anticancer agents including ionizing radiation, doxorubicin, paclitaxel and vinblastine.
Three uL of reagents (buffer in column 3 and 4 as negative control and 10 nM FEN1 in columns 1, 2, and 5-48) were dispensed into 1,536-well black solid-bottomed plate. Compounds (23 nL) were transferred via Kalypsys pin tool equipped with 1536-pin array (10 nL slotted pins, V&P Scientific, San Diego, CA). The plates were then incubated for 15 min at room temperature, and 1 uL substrate (50 nM final concentration) were added to start the reaction read twice at 0 min read and 15 min on ViewLux reader. Throughout the screen, reagent bottle and all liquid lines were chilled and made light-tight to minimize reagent degradation. All screening operations were performed on a fully integrated robotic system (Kalypsys, San Diego, CA) containing one RX-130 and two RX-90 anthropomorphic robotic arms (Staubli, Duncan, SC). Library plates were screened starting from the lowest and proceeding to the highest concentration, and a "double-dipping" step of the highest concentration was required to access higher concentrations of compounds. Vehicle-only plates, with DMSO being pin-transferred to the entire column 5-48 compound area, were inserted uniformly at the beginning and the end of each library in order to monitor for and record any shifts in the background, which can be affected by reagent dispensers or loss in enzyme activity overtime. Screening data was corrected, normalized, and concentration-effect relationships were derived by using publicly-available curve fitting algorithms developed in-house (http://ncgc.nih.gov/pub/openhts). A four parameter Hill equation was fitted to the concentration-response data by minimizing the residual error between the modeled and observed responses.
Potency is the fitted concentration of half-maximal effect.

SMILES	Potency
N.N.O=C(O)C1(C(=O)O)CCC1.[Pt+2]	29.9 µM (active)
Oc1cc2c(c(Cl)c1O)CCNCC2c1ccccc1 (configuration not stated)	inactive
S=C(Nc1ccccc1)Nc1nccs1	inactive
Nc1c(S(=O)(=O)O)cc(Nc2ccc(Nc3nc(Cl)nc(Nc4ccc(S(=O)(=O)O)cc4)n3)c(S(=O)(=O)O)c2)c2c1C(=O)c1ccccc1C2=O	0.947 µM (active)
O=Nc1c(-c2c(O)[nH]c3ccccc23)[nH]c2ccccc12	inactive
CCc1ccc(/C=C2/SC(=S)NC2=O)cc1	inactive
C1CCC(N=C(NC23CC4CC(CC(C4)C2)C3)N2CCOCC2)CC1	inactive
Cc1cccc(/C=C/c2ccccc2)n1	inactive
N#C/C(=C\c1ccc(O)c(O)c1)C(=O)Nc1ccccc1	18.9 µM (active)
CN1C2CCCC1CC(NC(=O)c1nn(C)c3ccccc13)C2 (configuration not stated)	inactive
C[C@H](Cc1ccccc1)Nc1ncnc2c1ncn2[C@@H]1O[C@H](CO)[C@@H](O)[C@H]1O	inactive
O=C1c2ccccc2C(=O)c2c(NCCc3ccc(O)cc3)ccc(NCCc3ccc(O)cc3)c21	inactive
